Only some compounds are listed: those with a hit (about 11% of all), similar ones and a draw of the others.
NPSR antagonist = neuropeptide S receptor (human) antagonism, cAMP; Potency, µM (top dose mostly 38.3 µM), most hits filed as inhibitors; 220,000 tested, 1% active; AID 1461; CHO-NPSR cells, cAMP TR-FRET, antagonist mode; note: nearly all actives have a fitted effect of over 50% in size
IMPase inh = membrane-permeable compound that blocks inositol monophosphatase. 120,000 tested, under 10 active. CHO-M1 cells, IP1 accumulation, HTRF TR-FRET ratio. P97697. inhibition (IP1 accumulation), % at 46.1 µM; active = well fitted curve in the direction sought with a large enough effect in the signal ratio, not every such curve was filed as active; inconclusive = small, poorly fitted or top-dose-only effect, or a change in a side signal; inactive = no such curve, though single readings can be large or run the other way; the % refers to the signal ratio;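 note: cells stimulated with carbachol in lithium chloride buffer; higher means more IMPase inhibition seen as more IP1 and lower FRET ratio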
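CHO-M1 cells (CHO stably expressing M1 receptor), compound up to 46 uM final, stimulated with carbachol (50 uM as added) in buffer with 50mM LiCl, pH 7.4, 30 min at 37C. Cytosolic IP1 read by TR-FRET; AC50 from Hill fits.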
ALDH1A1 block = inhibitors of human aldehyde dehydrogenase 1A1. P00352. Purified ALDH1A1, NADH fluorescence, propionaldehyde substrate. Potency, µM (highest dose often 75.3 µM), actives largely listed as inhibitors. 220,000 tested, 7.3% active. AID 1030; active = well fitted inhibition curve with a large enough effect, not every such curve was filed as active; inconclusive = small, poorly fitted or top-dose-only effect, or another doubt; inactive = no such curve, though single readings can be large or run the other way
Target sequence (P00352 whole entry, looked up): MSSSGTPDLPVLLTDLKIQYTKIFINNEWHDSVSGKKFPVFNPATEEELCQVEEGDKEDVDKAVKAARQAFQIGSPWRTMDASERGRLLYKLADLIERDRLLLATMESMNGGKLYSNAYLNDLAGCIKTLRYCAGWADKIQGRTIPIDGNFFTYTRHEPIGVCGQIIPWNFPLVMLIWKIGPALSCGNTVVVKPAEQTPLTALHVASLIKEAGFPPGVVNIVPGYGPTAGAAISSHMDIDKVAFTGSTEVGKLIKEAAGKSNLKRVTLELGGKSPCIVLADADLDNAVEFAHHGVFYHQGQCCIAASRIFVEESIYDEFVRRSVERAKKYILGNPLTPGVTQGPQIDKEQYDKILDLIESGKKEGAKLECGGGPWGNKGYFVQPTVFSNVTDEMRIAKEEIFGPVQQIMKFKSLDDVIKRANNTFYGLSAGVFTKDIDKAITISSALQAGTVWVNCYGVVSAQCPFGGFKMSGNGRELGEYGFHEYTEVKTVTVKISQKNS
PNC inhibitor = perinucleolar compartment assembly inhibition; PC3M PTB-GFP, PNC prevalence imaging, 16 h; active compounds read low; activity change (PNC), negative = inhibition, % at 10 µM; 140,000 tested, 3.1% active; AID 2417;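 active = readout at or below -70, meaning at least 70% loss of cells showing the perinucleolar compartment, a nuclear body marking cancer cells; inconclusive = readout between -30 and a set limit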
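Read-out is percentage of cells bearing a perinucleolar compartment, from automated 20x imaging of fixed, Hoechst-stained PC3M PTB-GFP cells. Cells were seeded 4 h, then exposed 16 h to compound (23 nl of library stock) in duplicate plates.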
IMPase Li inh = IMPase inhibition in cells with lithium potentiation; AID 1457; CHO-M1 cells, IP1 TR-FRET (IP-One), carbachol + lithium; Potency, µM (top dose mostly 59.4 µM), usual class: inhibitors; 210,000 tested, 0.35% active;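 note: IP1 builds up when IMPase is blocked and the TR-FRET signal falls; nearly all actives have a fitted effect of over 50% in size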
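Test compounds were applied to CHO-M1 cells previously cultured for 16–30 h at 2000 per well. A small lithium amount accompanied them; after 30 min at 37C, IP1 was quantified by TR-FRET.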
HPGD inh = HPGD (human) dehydrogenase inhibition | purified HPGD, NADH fluorescence kinetic, PGE2 substrate | P15428 | Potency, µM, hits mostly inhibitors | 150,000 tested, 4.3% active; active = well fitted inhibition curve with a large enough effect, not every such curve was filed as active; inconclusive = small, poorly fitted or top-dose-only effect, or another doubt; inactive = no such curve, though single readings can be large or run the other way
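NADH formation kinetics: reaction with 30 uM PGE2 and 1 mM NAD+ (final), 20 nM enzyme, Tris-HCl pH 8 with Tween 20, after 15 min compound preincubation at room temperature. Fluorescence change, last versus first of five reads.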
Large screens that a line does not name were inactive. Unless noted, calls come from the whole dose curve; as a rule, active = well fitted curve in the direction sought with a large enough effect; inconclusive = small, poorly fitted or top-dose-only effect, or another doubt; inactive = no such curve, though single readings can be large; an effect the other way counts as inactive or inconclusive.

O=C(Oc1c(CN2CCOCC2)cc(Cl)c2cccnc12)c1ccccc1Cl	NPSR antagonist 7.9µM (no result: IMPase inh, PNC inhibitor, HPGD inh)
Cc1ccc(/C=C/C(=O)Nc2nccs2)o1	ALDH1A1 block inconclusive, HPGD inh 25.1µM (no result: IMPase inh)
CCOC(=O)C1(CCc2ccccc2)CCN(C(=O)C(C)n2cncn2)CC1 (configuration not stated)	ALDH1A1 block inconclusive (no result: IMPase inh, PNC inhibitor, HPGD inh)
O=C(NC1CC1)C1=C[C@@H](c2ccccc2)C[C@@H](OCc2ccc(CO)cc2)O1	none (no result: IMPase inh, ALDH1A1 block, PNC inhibitor, IMPase Li inh, HPGD inh)
Cc1cccc(C)c1NC(=O)C[n+]1cc(-c2ccccc2)n2c1CCC2	none (no result: IMPase inh, ALDH1A1 block, PNC inhibitor, IMPase Li inh, HPGD inh)
Cc1nnc(NC(=O)CC(CN(C)S(=O)(=O)c2ccccc2)c2ccccc2)s1 (configuration not stated)	ALDH1A1 block inconclusive, PNC inhibitor inconclusive
Cc1nc2n(n1)C(c1ccccc1)C1=C(CC(c3ccco3)CC1=O)N2 (configuration not stated)	ALDH1A1 block inconclusive, HPGD inh inconclusive
COc1cccc2cc(C(=O)NC(C)C3CCCO3)c(=O)oc12 (configuration not stated)	ALDH1A1 block inconclusive, PNC inhibitor -87
O=C1[C@@H]2[C@@H]3C[C@@H]([C@H]4ON=C(c5ccc(Cl)cc5)[C@@H]34)[C@@H]2C(=O)N1C1CCCCC1	PNC inhibitor inconclusive
CCCCc1nc2c(c3c1C[C@H](C)OC3)CN(C(=O)N[C@H](C(=O)OC)C(C)C)CC2	none (no result: NPSR antagonist, IMPase inh, PNC inhibitor)
CCOC(=O)CC(=O)CSc1ncnc2c1cnn2-c1ccccc1	IMPase inh inconclusive, ALDH1A1 block 22µM
CN1/C(=C\C(=O)c2cncc(Br)c2)C(C)(C)c2ccccc21	PNC inhibitor -84 (no result: IMPase inh)
CN1/C(=C\C(=O)c2ccccc2Cl)c2ccccc2CC1(C)C	PNC inhibitor inconclusive, HPGD inh 18µM (no result: IMPase inh)
N#C/C(=C\c1ccc(-c2ccc(Br)cc2)o1)C(=O)NCCc1c[nH]c2ccccc12	none (no result: IMPase inh)
O=[N+]([O-])c1ccc(N2CCCC2)cc1N1CCCC1	ALDH1A1 block 14µM
CCN1CCN(S(=O)(=O)c2cc(OC)ccc2OC)CC1	none
CCN(CC)S(=O)(=O)c1cccc(C(=O)NC(C(=O)NC2=NCCS2)C(C)C)c1 (configuration not stated)	PNC inhibitor -116
CN(CC(=O)Nc1ccc(Cl)cc1)CC(=O)Nc1ccc(C(N)=O)cc1	ALDH1A1 block 32µM (no result: IMPase inh, PNC inhibitor, HPGD inh)
O=c1[nH]c(C2CCCN(S(=O)(=O)c3ccccc3)C2)nc2c1nnn2Cc1ccccc1 (configuration not stated)	NPSR antagonist inconclusive, ALDH1A1 block 10µM, PNC inhibitor inconclusive, HPGD inh 14µM
O=C(/C=C/c1ccc(Br)cc1)NC(=S)Nc1ccc(S(=O)(=O)Nc2nccs2)cc1	NPSR antagonist inconclusive
COc1ccc(CNC(=O)C2=C(C)C(=O)OC23CCC(C)CC3)cc1 (configuration not stated)	ALDH1A1 block 5.6µM
Cc1ccc(C(=O)OCC(=O)NCC(F)(F)F)cc1C	none (no result: IMPase inh)
COc1ccc(C2=NN(C(=O)CSc3nnc(-c4ccccc4F)o3)C(c3ccco3)C2)cc1 (configuration not stated)	ALDH1A1 block inconclusive, PNC inhibitor inconclusive
Cc1cc(Cl)nc2c(C(C)C)cccc12	none (no result: IMPase inh, PNC inhibitor, HPGD inh)
Cc1ccc(S(=O)(=O)N2CCN(CC(=O)N(CC(C)C)c3c(N)n(CC(C)C)c(=O)[nH]c3=O)CC2)c(C)c1	PNC inhibitor -98
Cc1ccc(OCC(=O)c2cc(C)n(Cc3cccs3)c2C)c([N+](=O)[O-])n1	ALDH1A1 block inconclusive (no result: IMPase inh, PNC inhibitor, HPGD inh)
NNC(=O)C=C1CCN(c2ncc(C(F)(F)F)cc2Cl)CC1	ALDH1A1 block 16µM
CCN(CC)CCCNC(=O)c1cc2c(-c3ccc(Cl)cc3)nn(C)c2s1	NPSR antagonist inconclusive, ALDH1A1 block inconclusive, HPGD inh inconclusive
COc1cccc(C(=O)NCCC2=CCCCC2)c1OC	ALDH1A1 block inconclusive
CC(=O)Nc1ccc(S(=O)(=O)NC2=C(N3CCN(Cc4ccccc4)CC3)C(=O)c3ccccc3C2=O)cc1	ALDH1A1 block 15.8µM, PNC inhibitor inconclusive
